Measurements published in PubChem BioAssay AID652104 (National Center for Advancing Translational Sciences (NCATS), 2013).
About 7,200 (1.8%) of roughly 410,000 compounds were called active. Roughly 7% stayed inconclusive and do not appear here. Many of the other results were omitted from the sample, so actives are more common in it than they were. Values without a mark were called inactive. Calls come from the whole dose curve; as a rule, active = well fitted activation curve with a large enough effect; inconclusive = small, poorly fitted or top-dose-only effect, or another doubt; inactive = no such curve, though single readings can be large or run the other way.

Test: qHTS of TDP-43 Inhibitors; note: nearly all actives have a fitted effect of over 50% in size; for growth rescue (activation): % of control where 0% means no effect
Settings: TDP-43 expressing yeast growth rescue, BacTiter-Glo, 24 h; series mostly up to 46.1 µM; growth rescue (activation): at the top concentration
Procedure, shortened: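 Yeast cells expressing TDP-43 under galactose induction are exposed to compounds for 24 hr at 30 deg C. BacTiter-Glo luminescence measures growth, so protective compounds score as activators.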
Potency is the fitted concentration of half-maximal effect.

Compared with Cc1cccc(Cn2c(=O)n(CCC(=O)NCCc3ccc(Cl)cc3)c(=O)c3sccc32)c1, COc1ccc(Cn2c(C(=O)O)c(CNCc3cccc(OC)c3)c3ccc(C)cc32)cc1 is higher in “growth rescue (activation)” value: -5.44% for the first, 5.91% for the second.

First: O=C1Nc2ccc([N+](=O)[O-])cc2C1=Nc1cccc(CO)c1
Second: O=C(Nc1ccc(F)cc1F)c1cnn(-c2ccc(F)cc2)c1-n1cccc1
The “growth rescue (activation)” value of the first is lower: -7.38% for the first, 19.2% for the second.

First: C[n+]1ccc(/C=C/c2c[nH]c3ccccc23)cc1
Second: NC(=O)CSc1c[nH]c2ccccc12
The “growth rescue (activation)” value of the first is lower: -10.3% for the first, -0.941% for the second.

First: CC1CN(C(=O)N2CCC(C(=O)NCc3ccco3)CC2)c2cc(Cl)ccc2O1 (centres undefined)
Second: COc1cccc(NC(=O)C(=O)NCC(c2ccc3c(c2)OCO3)N2CCN(C)CC2)c1 (centres undefined)
The “growth rescue (activation)” value of the first is lower: 0% for the first, 2.35% for the second.

Compared with CC(C)c1ccc(Cn2c(COc3ccccc3)nc3ccccc32)cc1, C=C(Br)Cn1c(CCCC)nc2ccccc21 is higher in “growth rescue (activation)” value: -4.54% for the first, 7.28% for the second.

First: CCNC(=O)Cn1nc(C)n2c(cc3c(OC)cccc32)c1=O
Second: COc1ccccc1NC(=O)c1oc2ccccc2c1NC(=O)COc1ccccc1OC
The “growth rescue (activation)” value of the first is higher: 18.2% for the first, 13.7% for the second.

Compared with CCOc1ccc(C(=O)N2CCN(CCc3ccccn3)CC2)cc1, CN1CCN(c2ccc(CNS(=O)(=O)c3cccc(F)c3)cc2)CC1 is lower in “growth rescue (activation)” value: 19.5% for the first, 7.06% for the second.

First: O=C1C2C3C=CC(C4CC34)C2C(=O)N1c1nccs1 (centres undefined)
Second: O=C1C2C3C=CC(C3)C2C(=O)N1c1ccc(S(=O)(=O)Nc2nccs2)cc1 (centres undefined)
The “growth rescue (activation)” value of the first is higher: 21.6% for the first, -11.2% for the second.

Compared with Cc1ccc(S(=O)(=O)NCC(=O)N2CCOCCOCCOCCOCC2)cc1, O=C(Nc1ccc2nc(SCC(=O)N3CCCc4ccccc43)sc2c1)c1ccc(F)cc1 is higher in “growth rescue (activation)” value: -6.52% for the first, 12.4% for the second.

For COC(=O)c1ccccc1NC(=O)c1cnn(-c2ccc(F)cc2)c1-n1cccc1, the “growth rescue (activation)” value was 0%.

First: Cc1nc2ccccc2nc(=O)c1NNc1ccc([N+](=O)[O-])cc1
Second: NS(=O)(=O)c1ccc2nc(NC(=O)COc3ccccc3)sc2c1
The growth rescue (activation) of the first is lower: 12.8% [at 9.22 µM] for the first, 24% [at 9.22 µM] for the second.

For Cc1c(Cl)cccc1-c1ccc(CNCCCSc2nnnn2C)o1, the growth rescue (activation) was 0% [at 9.22 µM].

With O=[N+]([O-])c1ccc2c(c1)Nc1nc3ccccc3nc1N2 the Potency was 22.4 µM (active).
In the case of CSC(=S)N/N=C/c1c[nH]c2ccccc12, the Potency is reported as 12.6 µM (active).
In the case of COCc1nc2ccccc2n1Cc1ccccc1Br, the Potency is reported as 20 µM (active).
With O=C1C2C3C=CC(C3)C2C(=O)N1c1ncc([N+](=O)[O-])s1 (centres undefined) the Potency was 14.1 µM (active).
In the case of Cc1ccc(CNS(=O)(=O)c2ccc3c(c2)N(C)CCO3)cc1, the Potency is reported as 15.8 µM (active).
With Nc1ccc2c(c1)C(O)c1ccc(Cl)cc1-2 (centres undefined) the Potency was 20 µM (active).
In the case of O=C(c1cnn(-c2ccc(F)cc2)c1-n1cccc1)N1CCN(c2ccc(F)cc2)CC1, the Potency is reported as 25.1 µM (active).
